{"source": "PubChem BioAssay AID2018", "about": "(Sanford-Burnham Center for Chemical Genomics, 2009)", "note": "The campaign covered roughly 1,200 compounds. About 600 (50%) were called active. The set was probably picked from earlier hits. Some of the results follow. Potency and affinity values are given separately. A number with no mark means an inactive call. Cut-off read from the data, not from the text of the source: active = inhibition above about 42%; inactive = the rest."}
{"target": "SUMO-conjugating enzyme UBC9 (Homo sapiens) (UniProt P63279)", "sequence (P63279 whole entry, looked up)": "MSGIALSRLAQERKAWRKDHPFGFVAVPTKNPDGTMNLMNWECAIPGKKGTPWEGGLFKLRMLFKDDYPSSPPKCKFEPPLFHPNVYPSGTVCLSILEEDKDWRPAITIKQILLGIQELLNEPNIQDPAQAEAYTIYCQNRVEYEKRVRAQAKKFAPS", "assay": "blockers of UBC9-mediated SUMO conjugation – biochemical, AlphaScreen, SUMOylation inhibitor project, confirmation (AID 2018)", "details": "AlphaScreen in vitro SUMOylation assay; at 35 µM; active compounds read high"}
{"smiles": "C=CCNC(=O)c1c(N)n(-c2cccc(S(N)(=O)=O)c2)c2nc3ccccc3nc12", "inhibition": "2%"}
{"smiles": "O=C1C=C(NCc2ccccc2)c2ccccc2C1=O", "inhibition": "102% (active)"}
{"smiles": "Cc1oc2c(c1C(=O)N1CCC(C)CC1)C(=O)c1ccccc1C2=O", "inhibition": "29.2%"}
{"smiles": "CC(=O)OCCNc1cc(SCc2ccco2)c2nonc2c1[N+](=O)[O-]", "inhibition": "87.5% (active)"}
{"smiles": "COc1cccc2c1C(=O)c1ccc3ccccc3c1C2=O", "inhibition": "75.8% (active)"}
{"smiles": "O=C(O)c1cccc([N+](=O)[O-])c1C(=O)Nc1cccc2ccccc12", "inhibition": "-1.9%"}
{"smiles": "COc1ccc(CCn2c(N)c(C(=O)NCc3ccco3)c3nc4ccccc4nc32)cc1OC", "inhibition": "9.7%"}
{"smiles": "CN(NC(=O)c1ccc(Cl)cc1)c1ncc(C(F)(F)F)cc1Cl", "inhibition": "2.5%"}
{"smiles": "CCOc1ccc(C2Nc3cccc4cccc(c34)N2)cc1OC", "inhibition": "73.4% (active)"}
{"smiles": "O=C(/C=C/c1ccco1)Nc1cccc2cccnc12", "inhibition": "6.6%"}
{"smiles": "CCOc1cccc(CNc2ccc(O)cc2)c1OCc1ccc(Cl)cc1Cl", "inhibition": "81% (active)"}
{"smiles": "CCc1cc2c(=O)nc3n(c2s1)Cc1ccccc1/C3=C(/O)c1cccc([N+](=O)[O-])c1", "inhibition": "16.9%"}
{"smiles": "O=C(CC1CS(=O)(=O)CC1CC(=O)Oc1ccccc1F)Oc1ccccc1F", "note": "(stereo not drawn)", "inhibition": "102% (active)"}
{"smiles": "O=C(Nc1ccc(-n2nncc2-c2ccco2)cc1)c1cc2ccccc2oc1=O", "inhibition": "35.2%"}
{"smiles": "CCOc1ccccc1CNc1ccc(O)cc1", "inhibition": "45.3% (active)"}
{"smiles": "COc1ccc(N2C(=O)[C@@H]3[C@H](C2=O)[C@H]2c4ccccc4C=CN2[C@@H]3C(C)=O)cc1", "inhibition": "53.6% (active)"}
{"smiles": "CC(C)(C)c1cnnn1-c1cccc([N+](=O)[O-])c1", "inhibition": "5.8%"}
{"smiles": "COc1ccc2c(c1)CC/C(=C\\Nc1ccc3c(c1)OCO3)C2=O", "inhibition": "97.5% (active)"}
{"smiles": "O=C(CNc1cccc2ccccc12)N/N=C/c1ccccn1", "inhibition": "-1.7%"}
{"smiles": "Brc1ccc(OCCN2CCOCC2)cc1", "inhibition": "13.4%"}
{"smiles": "CCN1C(=O)c2cccc3c(N)ccc1c23", "inhibition": "50% (active)"}
{"smiles": "COc1ccccc1/C=C/C=N/NC(=O)c1cc(-c2ccco2)[nH]n1", "inhibition": "60.4% (active)"}
{"smiles": "Cc1ccc(Cn2cccc(NS(C)(=O)=O)c2=O)cc1", "inhibition": "26.5%"}
{"smiles": "O=C(O)c1ccc(N2N=C(c3ccccc3)CC2c2ccccc2)cc1", "note": "(stereo not drawn)", "inhibition": "-14.9%"}
{"smiles": "S=C(Nc1ccc2nsnc2c1)N1CCCCCC1", "inhibition": "28.1%"}
{"smiles": "OC(COc1ccccc1)CSc1ncn[nH]1", "note": "(stereo not drawn)", "inhibition": "2.4%"}
{"smiles": "Oc1ccc(NCc2ccccc2OCc2ccccc2F)cc1", "inhibition": "88.9% (active)"}
{"smiles": "COc1ccccc1NC(=O)Nc1ccnn1Cc1cccs1", "inhibition": "16.5%"}
{"smiles": "Nc1ccc2nc(-c3ccccc3)sc2c1", "inhibition": "-1.4%"}
{"smiles": "C=CCn1c(N)c(C(=O)Nc2cccc(C)c2)c2nc3ccccc3nc21", "inhibition": "8.9%"}
{"smiles": "COc1cccc(Cn2cccc(NC(=O)NC3CCCCC3)c2=O)c1", "inhibition": "25.8%"}
{"smiles": "CC(C)C(=O)Nc1cccc(C(=O)NCc2ccc3c(c2)OCO3)c1", "inhibition": "13.6%"}
{"smiles": "CC(=O)NC(=S)Nc1ccc(NC(=S)NC(=O)/C=C/c2ccco2)cc1", "inhibition": "7.8%"}
{"smiles": "CCN(CC)c1cc(Cl)c2nonc2c1N", "inhibition": "16.4%"}
{"smiles": "S=C(Nc1ccc2nsnc2c1)NC1CCCCC1", "inhibition": "95.3% (active)"}
{"smiles": "COc1cc(C)c2c(c1C=O)Oc1c(c(C)c(O)c3c1C(O)OC3=O)OC2=O", "note": "(stereo not drawn)", "inhibition": "95% (active)"}
{"smiles": "Cc1ccc(NC(=O)C2CCN(C(=O)c3ccco3)CC2)cc1", "inhibition": "0.4%"}
{"smiles": "Cc1ccc(NC(=S)Nc2cccc3ccccc23)cc1", "inhibition": "19.1%"}
{"smiles": "Cc1nn(-c2ccccn2)c2c1C(=O)C(Br)CC2", "note": "(stereo not drawn)", "inhibition": "97.2% (active)"}
{"smiles": "COc1ccc(C(c2c(C)[nH]n(-c3ccccc3)c2=O)c2c(C)[nH]n(-c3ccccc3)c2=O)cc1OC", "inhibition": "101% (active)"}
{"smiles": "O=C1C=C(O)c2cccc(O)c2C1=O", "inhibition": "39.2%"}
{"smiles": "O=S(=O)(Nc1ccc(O)c2ccccc12)c1cccs1", "inhibition": "51.7% (active)"}
{"smiles": "Cc1cccc(/C=N/NC(=O)C(C)Nc2cccc3ccccc23)n1", "note": "(stereo not drawn)", "inhibition": "-0.7%"}
{"smiles": "CN(C)C=Nc1ccc2nn(-c3ccccc3)nc2c1", "inhibition": "-10.8%"}
{"smiles": "O=[N+]([O-])c1cc2c(cc1/C=N/n1c(-c3ccccn3)n[nH]c1=S)OCO2", "inhibition": "82.5% (active)"}
{"smiles": "Cc1ccc(-n2nc(C)c3c2OC(N)=C(C#N)C3c2ccc(C)o2)cc1", "note": "(stereo not drawn)", "inhibition": "81.4% (active)"}
{"smiles": "Oc1cccc2c(NC(=S)Nc3ccc(OC(F)F)cc3)cccc12", "inhibition": "27.3%"}
{"smiles": "O=C(CSc1ccc(Br)c2cccc(Cl)c12)Nc1ccc(S(=O)(=O)Nc2nccs2)cc1", "inhibition": "101% (active)"}
{"smiles": "CC1CCCN(C2=C(NS(=O)(=O)c3ccc(Br)cc3)C(=O)c3ccccc3C2=O)C1", "note": "(stereo not drawn)", "inhibition": "55.3% (active)"}
{"smiles": "O=C(NC(=S)Nc1cccc2c(O)cccc12)c1cccc(Br)c1", "inhibition": "52.7% (active)"}
{"smiles": "Fc1ccc(NC(=S)Nc2cccc3ccccc23)cc1", "inhibition": "-2.8%"}
{"smiles": "COc1ccc(-n2c(N)c(C(=O)NCc3ccco3)c3nc4ccccc4nc32)cc1OC", "inhibition": "33.2%"}
{"smiles": "CCN(c1ccccc1)c1cc2ccccc2c(=O)[nH]1", "inhibition": "35.3%"}
{"smiles": "CCc1cccc(NC(=S)Nc2cccc3ccccc23)c1", "inhibition": "15%"}
{"smiles": "CC(=O)Nc1ccc2nc3ccccc3nc2c1", "inhibition": "15.1%"}
{"smiles": "CCOC(=O)N1CCN(C(=O)c2cccn3c(=O)c4cc(Cl)ccc4nc23)CC1", "inhibition": "11%"}
{"smiles": "Oc1ccc(/C=N/Nc2cc(N3CCCC3)nc(N3CCCC3)n2)cc1O", "inhibition": "102% (active)"}
{"smiles": "O=C(NCc1ccccc1)Nc1cccn(Cc2ccccc2Cl)c1=O", "inhibition": "20.8%"}
{"smiles": "CCOc1cc2c(C#N)c(N3CCNCC3)nc(N)c2c(N)n1", "inhibition": "18.3%"}
{"smiles": "Cn1c(CNc2ccc(O)cc2)nc2ccccc21", "inhibition": "16.9%"}
{"smiles": "NCCSc1c(-c2ccccc2)[nH]c2ccccc12", "inhibition": "4.2%"}
{"smiles": "Fc1ccc(NC(=S)Nc2ccc3nccnc3c2)cc1", "inhibition": "25%"}
{"smiles": "CC(=O)N1C(=S)NC(=O)/C1=C1/C(=O)N(CC(=O)Nc2cccc(C)c2)c2ccccc21", "inhibition": "12.6%"}
{"smiles": "CC1=NN(c2ccccc2)C(=O)C1", "inhibition": "53.2% (active)"}
{"smiles": "CNS(=O)(=O)c1ccc2nc(NC(=O)/C=C/c3ccco3)sc2c1", "inhibition": "16.2%"}
{"smiles": "O=C(Nc1cccc2ccccc12)N1CCc2ccccc2C1", "inhibition": "13.1%"}
{"smiles": "CCCCN(C)S(=O)(=O)c1cc(Br)cc2c1N(C(=O)C1CC1)CC2", "inhibition": "-3.7%"}
{"smiles": "O=C(NCc1ccccc1)Nc1cccn(Cc2c(F)cccc2Cl)c1=O", "inhibition": "-15.7%"}
{"smiles": "C#CCOc1ccc(/C=C2/C(=O)N(c3cccc(C(=O)O)c3)N=C2C)cc1OC", "inhibition": "55.9% (active)"}
{"smiles": "O=C(N/N=C/c1ccc(O)c2ncccc12)c1cccc(Br)c1", "inhibition": "65.3% (active)"}
{"smiles": "COc1ccc(C2C3=C(CCCC3=O)Nc3c(-c4ccccc4)c(C)nn32)cc1", "note": "(stereo not drawn)", "inhibition": "4.2%"}
{"smiles": "CCOc1cc(CNc2cccc3ccccc23)cc(Br)c1OCC(=O)NC(C)(C)C", "inhibition": "-1.9%"}
{"smiles": "CN1c2ccccc2C(C)(C)C12C=Nc1c(cc(N3CCOCC3)c3ccccc13)O2", "note": "(stereo not drawn)", "inhibition": "45.2% (active)"}
{"smiles": "O=C(NCCNc1ccc2ccccc2c1)c1cccn2c(=O)c3sccc3nc12", "inhibition": "23.7%"}
{"smiles": "CCN1C(=O)N(CC)c2cccc3cccc1c23", "inhibition": "10.6%"}
{"smiles": "CCOC(=O)C(CCCCOc1ccc([N+](=O)[O-])cc1)C(=O)OCC", "inhibition": "-21.9%"}
{"smiles": "COc1ccc(-n2c(N)c(C(=O)NCC3CCCO3)c3nc4ccccc4nc32)c(OC)c1", "note": "(stereo not drawn)", "inhibition": "-13.9%"}
{"smiles": "Cc1nnc(Sc2cc(NCCO)c([N+](=O)[O-])c3nonc23)s1", "inhibition": "24.5%"}
{"smiles": "O=C1c2nc3cc(-c4ccco4)[nH]n3c(=O)c2CN1C1CCCCC1", "inhibition": "6.6%"}
{"smiles": "CCCCNC(=O)Oc1c(Br)cc2sc(=O)oc2c1Br", "inhibition": "88.3% (active)"}
{"smiles": "COc1ccc2oc(=O)c(C(=O)NCc3ccco3)cc2c1", "inhibition": "-14.1%"}
{"smiles": "COc1ccc(C(N)c2nccc3cc(OC)c(OC)cc23)cc1OC", "note": "(stereo not drawn)", "inhibition": "22.1%"}
{"smiles": "CN(C)c1cccc2c(C=C(C#N)C#N)ccc(N(C)C)c12", "inhibition": "19.4%"}
{"smiles": "Cc1c(C)c2cc(Cl)c(O)c(CN3CCN(C)CC3)c2oc1=O", "inhibition": "-1%"}
{"smiles": "Cc1oc2c(c(C)cc3oc(=O)c(CC(=O)N[C@@H](C)C(=O)O)c(C)c32)c1C", "inhibition": "-7%"}
{"smiles": "Cc1cccc2nc(-c3ccco3)c(Nc3ccc4c(c3)OCO4)n12", "inhibition": "19.8%"}
{"smiles": "CCOC(=O)c1ccc(N2C(=O)c3n[nH]c(-c4ccco4)c3C2c2ccc([N+](=O)[O-])cc2)cc1", "note": "(stereo not drawn)", "inhibition": "34.2%"}
{"smiles": "Cc1cc(/C=C2\\SC(=S)NC2=O)c(C)[nH]1", "inhibition": "65.4% (active)"}
{"smiles": "Cc1ccc(C(=O)N[C@H](C(=O)Nc2cc(Cl)cc(Cl)c2)C(C)C)cc1", "inhibition": "-24.1%"}
{"smiles": "N#CC(c1nc2ccccc2nc1N1CCCC1)S(=O)(=O)c1ccccc1", "note": "(stereo not drawn)", "inhibition": "66.7% (active)"}
{"smiles": "Nc1c(Cl)cc(NC(=O)c2ccccc2C(=O)O)cc1Br", "inhibition": "8%"}
{"smiles": "O=C(NC1(O)C(=O)c2ccccc2C1=O)c1ccccc1", "inhibition": "101% (active)"}
{"smiles": "O=C1CC(CC(=O)N/N=C/c2ccccc2[N+](=O)[O-])=NN1", "inhibition": "26.8%"}
{"smiles": "O=C1C(=O)c2ccccc2C(O)=C1CCCCl", "inhibition": "102% (active)"}
{"smiles": "Cc1ccc(NC(=S)Nc2ccc3cn[nH]c3c2)cc1", "inhibition": "30.2%"}
{"smiles": "Cc1cc(=O)[nH]c(-n2[nH]c(C)cc2=O)n1", "inhibition": "78.7% (active)"}
{"smiles": "O=C(Cc1cccc2ccccc12)NN1C(=O)/C(=C\\c2cccnc2)SC1=S", "inhibition": "29.3%"}
{"smiles": "O=C(NCCc1ccccc1)c1ccc2nc(-c3ccco3)c(-c3ccco3)nc2c1", "inhibition": "70.9% (active)"}
